In publication PMC7862700, “An all-to-all approach to the identification of sequence-specific readers for epigenetic DNA modifications on cytosine” one finds binding signal data, which are given here for one sequence.

Experiment in all cases: DAPPL (digital affinity profiling via proximity ligation, sequencing); 10 mM Tris-HCl pH 7.5, 50 mM NaCl, 1 mM DTT, 4% glycerol, room temperature, 30 min; GST-TFs on glutathione beads, 16-mer random dsDNA library, 0.1% formaldehyde crosslink after washing; high values mean tight binding
The target of assay [1] is T1, FLI1 (Homo sapiens, UniProt Q01543 1-452).
T1 sequence: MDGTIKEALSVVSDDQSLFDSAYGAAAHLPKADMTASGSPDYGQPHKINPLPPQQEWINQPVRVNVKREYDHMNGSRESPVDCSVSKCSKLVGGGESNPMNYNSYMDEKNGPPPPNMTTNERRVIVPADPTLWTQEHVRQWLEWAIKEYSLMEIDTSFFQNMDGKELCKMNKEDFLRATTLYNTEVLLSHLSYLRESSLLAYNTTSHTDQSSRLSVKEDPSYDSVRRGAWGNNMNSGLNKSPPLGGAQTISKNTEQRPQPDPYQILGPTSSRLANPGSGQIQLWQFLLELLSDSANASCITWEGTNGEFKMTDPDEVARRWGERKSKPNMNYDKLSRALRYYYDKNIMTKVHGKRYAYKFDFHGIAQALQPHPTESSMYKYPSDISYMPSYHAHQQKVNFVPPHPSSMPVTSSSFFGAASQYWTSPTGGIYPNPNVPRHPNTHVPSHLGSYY
Conditions: protein: recombinant; tags: N-terminal GST; dsDNA, one strand shown. The procedure, abridged:
(§1)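 Pools were built from human transcription factors expressed in yeast as GST fusions, captured on glutathione beads and DNA-barcoded, along with a tag-only sample. Incubation with 200 nmole of a 16-mer random double-stranded DNA library lasted 30 min at room temperature in Tris/NaCl/DTT/glycerol buffer, and was followed by washing, 0.1% formaldehyde crosslinking, proximity ligation, PCR amplification and Illumina NextSeq500 sequencing. Binding signal is the quotient of each hexamer's read frequency for a factor and its frequency for the tag-only sample.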

The target in assay [2] is T2, ELK1 (Homo sapiens, UniProt P19419 1-428).
T2 sequence: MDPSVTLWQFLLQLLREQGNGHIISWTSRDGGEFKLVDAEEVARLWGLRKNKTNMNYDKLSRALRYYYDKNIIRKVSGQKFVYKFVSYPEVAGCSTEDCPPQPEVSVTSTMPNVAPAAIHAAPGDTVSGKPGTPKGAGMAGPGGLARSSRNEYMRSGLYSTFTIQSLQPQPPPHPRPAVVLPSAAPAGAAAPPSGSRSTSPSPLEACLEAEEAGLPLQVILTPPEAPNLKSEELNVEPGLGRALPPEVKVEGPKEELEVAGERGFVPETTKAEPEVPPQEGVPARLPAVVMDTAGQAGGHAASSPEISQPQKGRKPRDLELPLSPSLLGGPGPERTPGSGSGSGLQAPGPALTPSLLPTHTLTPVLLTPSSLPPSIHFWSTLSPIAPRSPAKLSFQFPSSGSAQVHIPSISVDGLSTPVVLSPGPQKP
The conditions noted are these: protein: recombinant; tags: N-terminal GST; dsDNA, one strand shown. The procedure, abridged: as §1

Assay [3] deals with T3, GABPA (Homo sapiens, UniProt Q06546 1-454).
T3 sequence: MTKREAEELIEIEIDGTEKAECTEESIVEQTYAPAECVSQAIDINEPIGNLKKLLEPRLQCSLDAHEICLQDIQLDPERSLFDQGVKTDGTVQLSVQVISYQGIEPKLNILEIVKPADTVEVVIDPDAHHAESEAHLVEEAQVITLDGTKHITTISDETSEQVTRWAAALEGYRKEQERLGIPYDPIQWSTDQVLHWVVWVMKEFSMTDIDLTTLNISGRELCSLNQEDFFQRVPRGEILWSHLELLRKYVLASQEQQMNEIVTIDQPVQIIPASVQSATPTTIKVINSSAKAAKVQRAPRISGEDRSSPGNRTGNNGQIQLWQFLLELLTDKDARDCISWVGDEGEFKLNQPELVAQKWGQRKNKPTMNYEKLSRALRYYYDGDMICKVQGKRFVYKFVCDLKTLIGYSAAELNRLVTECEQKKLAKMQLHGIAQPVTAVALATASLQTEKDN
The conditions noted are these: protein: recombinant; tags: N-terminal GST; dsDNA, one strand shown. An outline of the steps:
as §1

In assay [4] the target is T4, ERG (Homo sapiens, UniProt P11308 1-479).
T4 sequence: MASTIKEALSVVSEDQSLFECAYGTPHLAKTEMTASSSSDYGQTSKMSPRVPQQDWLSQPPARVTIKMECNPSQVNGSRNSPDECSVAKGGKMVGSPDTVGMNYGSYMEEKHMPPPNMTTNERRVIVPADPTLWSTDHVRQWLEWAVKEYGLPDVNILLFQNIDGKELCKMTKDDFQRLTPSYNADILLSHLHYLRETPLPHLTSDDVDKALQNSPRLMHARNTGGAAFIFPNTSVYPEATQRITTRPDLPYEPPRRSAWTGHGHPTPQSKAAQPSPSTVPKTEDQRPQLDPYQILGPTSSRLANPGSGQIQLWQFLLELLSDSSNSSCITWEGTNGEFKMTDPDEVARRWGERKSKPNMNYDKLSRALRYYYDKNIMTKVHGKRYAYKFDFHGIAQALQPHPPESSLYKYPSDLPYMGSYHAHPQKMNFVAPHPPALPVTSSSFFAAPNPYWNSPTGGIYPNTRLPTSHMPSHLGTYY
Conditions: protein: recombinant; tags: N-terminal GST; dsDNA, one strand shown. The procedure, abridged: as §1

Assay [5] concerns the target ELF1 (Homo sapiens, UniProt P32519 1-619). Conditions: protein: recombinant; tags: N-terminal GST; dsDNA, one strand shown. The procedure, abridged: as §1
Assay [6] addresses T5, EHF (Homo sapiens, UniProt Q9NZC4 1-300).
T5 sequence: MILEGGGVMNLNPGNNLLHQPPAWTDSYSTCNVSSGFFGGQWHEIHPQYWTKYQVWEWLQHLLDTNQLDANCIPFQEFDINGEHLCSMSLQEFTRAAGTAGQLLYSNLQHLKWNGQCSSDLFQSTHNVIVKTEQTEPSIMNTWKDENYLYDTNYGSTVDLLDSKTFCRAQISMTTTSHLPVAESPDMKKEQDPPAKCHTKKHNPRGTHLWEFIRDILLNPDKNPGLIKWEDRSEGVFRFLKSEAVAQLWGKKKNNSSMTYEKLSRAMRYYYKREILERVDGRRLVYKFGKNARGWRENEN
The conditions noted are these: protein: recombinant; tags: N-terminal GST; dsDNA, one strand shown. An outline of the steps: as §1

For assay [7], the target named is SPI1 (Homo sapiens, UniProt P17947 1-270). The conditions noted are these: protein: recombinant; tags: N-terminal GST; dsDNA, one strand shown. An outline of the steps: as §1
Assay [8] has as its target SPIB (Homo sapiens, UniProt Q01892 1-262). Conditions: protein: recombinant; tags: N-terminal GST; dsDNA, one strand shown. The procedure, abridged: as §1
The target of assay [9] is T6, ELK3 (Homo sapiens, UniProt P41970 1-407).
T6 sequence: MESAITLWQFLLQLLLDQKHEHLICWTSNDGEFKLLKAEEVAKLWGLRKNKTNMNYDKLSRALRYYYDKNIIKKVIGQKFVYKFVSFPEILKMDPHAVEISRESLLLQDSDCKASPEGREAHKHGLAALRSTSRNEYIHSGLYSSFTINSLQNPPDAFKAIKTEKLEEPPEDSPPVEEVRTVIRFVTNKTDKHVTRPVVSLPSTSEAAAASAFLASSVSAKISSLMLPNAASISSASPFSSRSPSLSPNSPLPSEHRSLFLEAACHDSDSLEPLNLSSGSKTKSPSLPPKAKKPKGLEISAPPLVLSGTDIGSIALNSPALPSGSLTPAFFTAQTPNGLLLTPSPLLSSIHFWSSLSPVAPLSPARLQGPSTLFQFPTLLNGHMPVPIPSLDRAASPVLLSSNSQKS
The conditions noted are these: protein: recombinant; tags: N-terminal GST; dsDNA, one strand shown. An outline of the steps:
as §1

In assay [10] the target is T7, FEV (Homo sapiens, UniProt Q99581 1-238).
T7 sequence: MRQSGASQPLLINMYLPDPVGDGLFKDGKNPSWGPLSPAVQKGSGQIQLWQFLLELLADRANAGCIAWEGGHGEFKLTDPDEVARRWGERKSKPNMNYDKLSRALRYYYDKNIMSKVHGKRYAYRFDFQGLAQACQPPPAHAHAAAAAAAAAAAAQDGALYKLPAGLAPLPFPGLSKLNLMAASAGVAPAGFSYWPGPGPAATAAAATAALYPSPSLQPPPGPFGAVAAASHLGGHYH
Conditions: protein: recombinant; tags: N-terminal GST; dsDNA, one strand shown. The procedure, abridged: as §1

The target in assay [11] is ETV5 (Homo sapiens, UniProt P41161 1-510). Conditions: protein: recombinant; tags: N-terminal GST; dsDNA, one strand shown. The procedure, abridged:
as §1

Assay [12] deals with HSF1 (Homo sapiens, UniProt Q00613 1-529). Conditions: protein: recombinant; tags: N-terminal GST; chain copies: 3; dsDNA, one strand shown. The procedure, abridged: as §1
For assay [13], the target named is T8, SPIC (Homo sapiens, UniProt Q8N5J4 1-248).
T8 sequence: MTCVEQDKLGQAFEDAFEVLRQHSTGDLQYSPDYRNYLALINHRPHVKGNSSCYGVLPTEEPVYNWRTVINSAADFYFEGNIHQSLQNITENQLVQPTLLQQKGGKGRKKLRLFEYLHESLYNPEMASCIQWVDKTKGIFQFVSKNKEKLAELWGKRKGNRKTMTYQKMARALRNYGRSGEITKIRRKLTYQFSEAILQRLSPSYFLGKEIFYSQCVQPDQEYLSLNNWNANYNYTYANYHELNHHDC
Conditions: protein: recombinant; tags: N-terminal GST; dsDNA, one strand shown. The procedure, abridged:
as §1

Assay [14] deals with ELF4 (Homo sapiens, UniProt Q99607 1-663). Conditions: protein: recombinant; tags: N-terminal GST; dsDNA, one strand shown. The procedure, abridged:
as §1

Assay [15] addresses T9, ELK4 (Homo sapiens, UniProt P28324-2 1-405).
T9 sequence: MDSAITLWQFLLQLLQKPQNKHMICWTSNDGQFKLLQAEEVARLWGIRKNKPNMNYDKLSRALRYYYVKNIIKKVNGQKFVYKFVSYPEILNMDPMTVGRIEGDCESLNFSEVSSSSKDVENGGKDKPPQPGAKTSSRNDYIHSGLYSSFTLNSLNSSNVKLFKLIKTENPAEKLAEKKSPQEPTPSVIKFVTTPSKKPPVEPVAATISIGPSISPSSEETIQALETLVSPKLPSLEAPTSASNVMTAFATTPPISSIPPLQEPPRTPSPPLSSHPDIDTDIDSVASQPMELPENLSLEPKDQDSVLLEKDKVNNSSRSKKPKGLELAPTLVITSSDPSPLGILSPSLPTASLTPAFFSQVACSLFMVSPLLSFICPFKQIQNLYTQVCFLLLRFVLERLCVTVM
The conditions noted are these: protein: recombinant; tags: N-terminal GST; dsDNA, one strand shown. An outline of the steps:
as §1

Assay [16] has as its target T10, ETV2 (Homo sapiens, UniProt O00321 1-342).
T10 sequence: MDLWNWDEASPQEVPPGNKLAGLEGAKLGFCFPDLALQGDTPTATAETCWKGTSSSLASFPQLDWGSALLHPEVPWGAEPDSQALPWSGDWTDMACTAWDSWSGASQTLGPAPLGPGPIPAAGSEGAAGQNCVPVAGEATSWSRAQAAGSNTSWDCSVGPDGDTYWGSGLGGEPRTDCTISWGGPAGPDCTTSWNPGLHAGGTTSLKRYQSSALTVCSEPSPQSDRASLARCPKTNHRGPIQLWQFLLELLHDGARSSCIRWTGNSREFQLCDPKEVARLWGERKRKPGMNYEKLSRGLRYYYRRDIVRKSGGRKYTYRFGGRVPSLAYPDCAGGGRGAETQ
Conditions: protein: recombinant; tags: N-terminal GST; dsDNA, one strand shown. The procedure, abridged:
as §1

Assay [17] deals with T11, ELF3 (Homo sapiens, UniProt P78545 1-371).
T11 sequence: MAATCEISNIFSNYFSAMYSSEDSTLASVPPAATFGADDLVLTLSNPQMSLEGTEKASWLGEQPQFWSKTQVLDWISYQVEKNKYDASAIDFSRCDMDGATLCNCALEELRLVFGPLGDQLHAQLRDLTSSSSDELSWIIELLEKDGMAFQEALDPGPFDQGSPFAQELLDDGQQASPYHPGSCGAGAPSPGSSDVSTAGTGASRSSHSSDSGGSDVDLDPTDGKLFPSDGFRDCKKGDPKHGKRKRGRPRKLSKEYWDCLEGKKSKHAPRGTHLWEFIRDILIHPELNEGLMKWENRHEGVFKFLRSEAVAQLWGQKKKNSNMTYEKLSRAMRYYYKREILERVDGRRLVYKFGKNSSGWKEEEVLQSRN
Conditions: protein: recombinant; tags: N-terminal GST; dsDNA, one strand shown. The procedure, abridged: as §1

Assay [18] deals with CRX (Homo sapiens, UniProt O43186 1-299). Conditions: protein: recombinant; tags: N-terminal GST; dsDNA, one strand shown. The procedure, abridged:
as §1

The target of assay [19] is ETV1 (Homo sapiens, UniProt P50549 1-477). Conditions: protein: recombinant; tags: N-terminal GST; dsDNA, one strand shown. The procedure, abridged:
as §1

Chain of ELF1 (P32519 whole entry): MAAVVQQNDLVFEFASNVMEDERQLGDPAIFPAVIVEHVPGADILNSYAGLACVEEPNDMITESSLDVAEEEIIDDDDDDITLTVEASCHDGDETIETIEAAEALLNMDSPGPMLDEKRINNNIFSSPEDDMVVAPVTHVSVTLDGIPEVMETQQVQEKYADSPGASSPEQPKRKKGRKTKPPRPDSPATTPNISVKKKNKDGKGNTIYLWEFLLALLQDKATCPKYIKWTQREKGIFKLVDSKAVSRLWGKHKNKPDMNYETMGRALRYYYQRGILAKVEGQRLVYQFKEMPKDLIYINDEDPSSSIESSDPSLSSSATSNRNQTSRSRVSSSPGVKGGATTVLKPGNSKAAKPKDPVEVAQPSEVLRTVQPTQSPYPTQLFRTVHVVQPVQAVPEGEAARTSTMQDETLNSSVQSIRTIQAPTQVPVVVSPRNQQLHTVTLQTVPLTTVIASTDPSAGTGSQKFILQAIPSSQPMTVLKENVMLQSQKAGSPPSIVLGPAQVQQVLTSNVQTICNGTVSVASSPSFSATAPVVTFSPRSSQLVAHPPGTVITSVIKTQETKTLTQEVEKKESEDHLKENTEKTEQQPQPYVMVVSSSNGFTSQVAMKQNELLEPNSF
Chain of ELF4 (Q99607 whole entry): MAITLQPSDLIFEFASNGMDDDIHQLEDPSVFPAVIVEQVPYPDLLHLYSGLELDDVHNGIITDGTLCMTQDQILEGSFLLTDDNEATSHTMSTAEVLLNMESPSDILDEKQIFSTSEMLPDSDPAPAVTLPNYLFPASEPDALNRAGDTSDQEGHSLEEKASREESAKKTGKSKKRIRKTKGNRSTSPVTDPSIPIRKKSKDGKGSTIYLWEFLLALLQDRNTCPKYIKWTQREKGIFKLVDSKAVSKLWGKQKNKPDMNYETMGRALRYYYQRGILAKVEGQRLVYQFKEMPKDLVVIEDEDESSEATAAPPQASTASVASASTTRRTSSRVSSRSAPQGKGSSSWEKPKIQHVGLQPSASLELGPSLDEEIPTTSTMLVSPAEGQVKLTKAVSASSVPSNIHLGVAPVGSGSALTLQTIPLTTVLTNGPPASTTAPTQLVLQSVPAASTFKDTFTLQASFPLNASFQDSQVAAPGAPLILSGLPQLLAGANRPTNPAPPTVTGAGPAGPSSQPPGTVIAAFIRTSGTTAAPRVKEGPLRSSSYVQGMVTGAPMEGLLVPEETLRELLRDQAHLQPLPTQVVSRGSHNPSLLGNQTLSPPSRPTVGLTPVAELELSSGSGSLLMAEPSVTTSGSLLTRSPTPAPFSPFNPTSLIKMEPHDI
Chain of SPIB (Q01892 whole entry): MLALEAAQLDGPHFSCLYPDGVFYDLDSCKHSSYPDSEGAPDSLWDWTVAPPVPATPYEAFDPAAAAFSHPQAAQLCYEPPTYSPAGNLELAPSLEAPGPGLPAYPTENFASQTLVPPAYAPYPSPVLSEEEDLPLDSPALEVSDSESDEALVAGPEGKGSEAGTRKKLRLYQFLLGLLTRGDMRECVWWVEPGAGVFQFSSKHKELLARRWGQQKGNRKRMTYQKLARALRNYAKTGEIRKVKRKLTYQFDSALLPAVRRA
Chain of HSF1 (Q00613 whole entry): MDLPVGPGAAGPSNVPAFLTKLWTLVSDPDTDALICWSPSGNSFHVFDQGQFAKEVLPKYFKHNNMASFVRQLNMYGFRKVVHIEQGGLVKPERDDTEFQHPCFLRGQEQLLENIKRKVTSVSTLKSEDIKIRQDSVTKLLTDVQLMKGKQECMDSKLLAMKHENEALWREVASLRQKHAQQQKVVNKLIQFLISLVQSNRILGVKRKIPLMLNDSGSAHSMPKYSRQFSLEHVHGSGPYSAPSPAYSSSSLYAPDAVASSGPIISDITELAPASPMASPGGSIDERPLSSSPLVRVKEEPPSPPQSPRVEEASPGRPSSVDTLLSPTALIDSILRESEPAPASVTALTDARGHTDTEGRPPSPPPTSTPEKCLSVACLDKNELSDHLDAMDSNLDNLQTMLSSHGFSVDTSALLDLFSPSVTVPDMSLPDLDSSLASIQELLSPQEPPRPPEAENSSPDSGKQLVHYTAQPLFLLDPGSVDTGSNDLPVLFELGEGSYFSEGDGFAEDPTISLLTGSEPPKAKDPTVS
Chain of ETV1 (P50549 whole entry): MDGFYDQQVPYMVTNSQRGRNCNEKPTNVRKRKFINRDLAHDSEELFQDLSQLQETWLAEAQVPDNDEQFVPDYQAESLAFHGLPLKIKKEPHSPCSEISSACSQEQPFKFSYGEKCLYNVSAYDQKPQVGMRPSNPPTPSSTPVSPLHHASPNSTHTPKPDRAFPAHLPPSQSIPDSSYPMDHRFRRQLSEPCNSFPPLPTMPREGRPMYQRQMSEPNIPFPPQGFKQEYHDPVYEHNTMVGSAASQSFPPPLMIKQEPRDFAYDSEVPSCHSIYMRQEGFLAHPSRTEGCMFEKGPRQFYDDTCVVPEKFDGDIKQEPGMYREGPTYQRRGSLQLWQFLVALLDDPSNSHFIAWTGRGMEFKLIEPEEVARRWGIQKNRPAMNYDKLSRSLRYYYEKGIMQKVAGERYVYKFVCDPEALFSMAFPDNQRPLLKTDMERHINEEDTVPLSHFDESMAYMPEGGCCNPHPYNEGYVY
Chain of CRX (O43186 whole entry): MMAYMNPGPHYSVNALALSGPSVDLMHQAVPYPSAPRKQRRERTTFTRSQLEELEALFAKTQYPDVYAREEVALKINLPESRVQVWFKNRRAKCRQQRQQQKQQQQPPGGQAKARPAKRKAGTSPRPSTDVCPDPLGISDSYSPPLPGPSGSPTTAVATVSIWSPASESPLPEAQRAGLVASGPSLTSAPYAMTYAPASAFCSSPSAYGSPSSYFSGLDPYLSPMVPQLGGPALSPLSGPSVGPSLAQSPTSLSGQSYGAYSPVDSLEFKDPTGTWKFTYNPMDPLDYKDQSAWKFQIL
Chain of ETV5 (P41161 whole entry): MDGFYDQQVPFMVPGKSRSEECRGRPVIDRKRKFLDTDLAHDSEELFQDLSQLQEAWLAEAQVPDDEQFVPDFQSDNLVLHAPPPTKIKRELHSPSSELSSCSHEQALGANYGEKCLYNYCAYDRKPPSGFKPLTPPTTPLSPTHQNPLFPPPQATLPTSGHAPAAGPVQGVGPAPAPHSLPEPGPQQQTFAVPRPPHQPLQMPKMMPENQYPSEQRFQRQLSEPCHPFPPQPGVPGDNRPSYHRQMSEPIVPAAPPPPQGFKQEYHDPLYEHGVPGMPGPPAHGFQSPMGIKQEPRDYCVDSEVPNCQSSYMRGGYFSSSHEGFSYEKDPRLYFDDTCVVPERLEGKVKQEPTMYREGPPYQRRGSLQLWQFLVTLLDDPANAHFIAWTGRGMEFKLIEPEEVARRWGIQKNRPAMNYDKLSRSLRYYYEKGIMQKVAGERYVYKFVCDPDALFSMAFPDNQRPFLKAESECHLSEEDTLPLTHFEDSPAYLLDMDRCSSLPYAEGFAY

As for CTCGGC, the binding signal in assay [1] was 1.47 fold enrichment (6-mer frequency, TF over GST control); in assay [2], 1.33 fold enrichment (6-mer frequency, TF over GST control); in assay [3], 1.39 fold enrichment (6-mer frequency, TF over GST control); in [4] it was 1.26 fold enrichment (6-mer frequency, TF over GST control); in [5], 1.38 fold enrichment (6-mer frequency, TF over GST control); in [6], 1.52 fold enrichment (6-mer frequency, TF over GST control). For the same sequence, the binding signal is 1.45 fold enrichment (6-mer frequency, TF over GST control) in [7]; 1.27 fold enrichment (6-mer frequency, TF over GST control) in assay [8]; 1.39 fold enrichment (6-mer frequency, TF over GST control) in assay [9]; 1.29 fold enrichment (6-mer frequency, TF over GST control) in [10]; 1.41 fold enrichment (6-mer frequency, TF over GST control) in assay [11]; 1.31 fold enrichment (6-mer frequency, TF over GST control) in assay [12]. Moreover, the binding signal in assay [13] was 1.26 fold enrichment (6-mer frequency, TF over GST control); in assay [14], 1.56 fold enrichment (6-mer frequency, TF over GST control); in [15] it was 1.39 fold enrichment (6-mer frequency, TF over GST control); in assay [16], 1.34 fold enrichment (6-mer frequency, TF over GST control); in assay [17], 1.52 fold enrichment (6-mer frequency, TF over GST control); in assay [18], 1.13 fold enrichment (6-mer frequency, TF over GST control). Moreover, the binding signal in assay [19] is 1.54 fold enrichment (6-mer frequency, TF over GST control).
